Data as given in PubChem BioAssay (Tox21).
Where “and” joins values, the source holds several entries; their conditions need not be identical. Identical values can stand only once. Results filed as inconclusive are left out. Entries that show only a call come without a potency. A number with no mark means an inactive call. Calls of active or inactive are those of the source. The call rests on the fitted dose curve; in most records, active means well fitted cell-killing curve with a large enough effect in the repeat runs; inconclusive means weak or mixed curves, or effect the other way; inactive means flat fitted curve, though single readings scatter.

What was measured:
[1] = cAMP Responsive Elements (CRE) small molecule antagonists, cell-based qHTS assay: qHTS cell viability counter screen (AID 2060913); conditions: CRE-bla HEK293T viability, CellTiter-Glo luminescence, 5 h; series mostly up to 92.4 µM; further: nearly all actives have a fitted effect of over 40% in size
In short: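 CRE-bla HEK293T cells (2,000/well, 18 h) given compound plus NKH477 0.25 uM final for 3 h at 37C; viability counter-screen by CellTiter-Glo luminescence in same wells after 30 min.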

[2] = cAMP Responsive Elements (CRE) small molecule agonists, cell-based qHTS assay: qHTS cell viability counter screen (AID 2060914); conditions: CRE-bla HEK293T viability, CellTiter-Glo luminescence, 5 h; series mostly up to 92.4 µM; further: nearly all actives have a fitted effect of over 50% in size
In short: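 Cytotoxicity was measured as ATP luminescence (CellTiter-Glo, 30 min at room temperature) in the same wells as the CRE-bla FRET read-out. HEK293T CRE-bla cells had 3 h compound exposure at 37C/5% CO2.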
Potency means the concentration at half of the fitted maximal effect.

Compound | Potency [1] | Potency [2] | viability change, negative = cytotoxic [1] | activity change, negative = cytotoxicity [2]
CN1N=C(C(N)=O)CCC1=O | inactive | inactive | – | –
Cc1[nH]c(=O)c(C#N)cc1-c1ccc2nccn2c1 | inactive | inactive | – | –
O=C(O)c1ccccc1Cl | inactive | inactive | – | –
CCC(=O)OC/C=C/c1ccccc1 | inactive | inactive | – | –
O=C(OCC(COC(=O)c1ccccc1)(COC(=O)c1ccccc1)COC(=O)c1ccccc1)c1ccccc1 | inactive | inactive | – | –
CCCCOCCOCCOCCCC | inactive | inactive | – | –
COC(=O)Nc1nc2ccc(Sc3ccccc3)cc2[nH]1 | inactive | inactive | – | –
CCCCC(CC)COS(=O)(=O)O (stereo unspecified) | inactive | inactive | – | –
CCOC(=O)C(C)Oc1ccc(Oc2cnc3cc(Cl)ccc3n2)cc1 (stereo unspecified) | inactive | inactive | – | –
CC(C)NC[C@@H](O)COc1cccc2ccccc12 | inactive | inactive | – | –
CC(C(=O)O)c1ccc2c(c1)CC(=O)c1ccccc1S2 (stereo unspecified) | inactive | inactive | – | –
C=C(C)C(N)=O | inactive | inactive | – | –
CCCOCCOCCO | inactive | inactive | – | –
CC(C)=CCC[C@](C)(O)[C@@H]1CC=C(C)CC1 | inactive | inactive | – | –
CC(C)(C)c1cc(C=O)cc(C(C)(C)C)c1O | inactive | inactive | – | –
O=C(c1ccccc1)C1(O)CCCCC1 | inactive | inactive | – | –
CCCCCC=O | inactive | inactive | – | –
Nc1nnc(-c2ccc([N+](=O)[O-])o2)o1 | inactive | inactive | – | –
Cc1cccc(C)c1NC(=O)CN1CCCCCC1 | inactive | inactive | – | –
CC(C)=CC(=O)C=C(C)C | inactive | inactive | – | –
Nc1ccc(S(=O)(=O)Nc2cnc3ccccc3n2)cc1 | inactive | inactive | – | –
CCOC(=O)[C@H](CCc1ccccc1)N[C@@H](C)C(=O)N1CCC[C@H]1C(=O)O | inactive | inactive | – | –

Compound | Potency [1] | Potency [2] | viability change, negative = cytotoxic [1] | activity change, negative = cytotoxicity [2]
CCNC(=O)NCCCOc1cccc(CN2CCCCC2)c1 | inactive | inactive | – | –
Nc1ccc(Cl)c([N+](=O)[O-])c1 | inactive | inactive | – | –
OCCOCCOCCOCCO | inactive | inactive | – | –
O=C(O)P(=O)(O)O | inactive | inactive | – | –
CC(C)N1C(=O)c2ccccc2C1=O | inactive | inactive | – | –
O=C1OC2(c3ccccc31)c1ccc(O)c(Br)c1Oc1c2ccc(O)c1Br | inactive | inactive | – | –
CC(C)=CCC/C(C)=C/C=N/O | inactive | inactive | – | –
O=C(OCC(O)CO)c1ccccc1Nc1ccnc2c(C(F)(F)F)cccc12 (stereo unspecified) | inactive | inactive | – | –
COC(OC)(C(=O)c1ccccc1)c1ccccc1 | inactive | inactive | – | –
CC(C)C(=O)OC/C=C/c1ccccc1 | inactive | inactive | – | –
Cc1ccc(Cl)c(Nc2ccccc2C(=O)O)c1Cl | inactive | inactive | – | –
BrCCOc1ccccc1 | inactive | inactive | – | –
CN(C)CCN(C)CCO | inactive | inactive | – | –
NC(=O)CC[C@@H]1NC(=O)[C@H](Cc2ccccc2)NC(=O)[C@H](Cc2ccc(O)cc2)NC(=O)CCSSC[C@@H](C(=O)N2CCC[C@H]2C(=O)N[C@@H](CCCN=C(N)N)C(=O)NCC(N)=O)NC(=O)[C@H](CC(N)=O)NC1=O | inactive | inactive | – | –
NC(=S)N/N=C/c1cccnc1 | inactive | inactive | – | –
O=C(CC(=O)C(F)(F)F)c1ccccc1 | inactive | inactive | – | –
Cc1c(N)cccc1[N+](=O)[O-] | inactive | inactive | – | –
O=c1[nH]cnc2c1ncn2[C@@H]1O[C@H](CO)[C@@H](O)[C@H]1O | inactive | inactive | – | –
CNC[C@H](O)[C@@H](O)[C@H](O)[C@H](O)CO | inactive | inactive | – | –
CCCCCCCCOCCC#N | inactive | inactive | – | –
O=C(CCCN1CCC(O)(c2cccc(C(F)(F)F)c2)CC1)c1ccc(F)cc1 | inactive | inactive | – | –
CNC(=O)c1c(I)c(NC(=O)CCCCC(=O)Nc2c(I)c(C(=O)O)c(I)c(C(=O)NC)c2I)c(I)c(C(=O)O)c1I | inactive | inactive | – | –

Compound | Potency [1] | Potency [2] | viability change, negative = cytotoxic [1] | activity change, negative = cytotoxicity [2]
CCCCCCCCCC=O | inactive | inactive | – | –
CCC=CC#N | inactive | inactive | – | –
C/C=C/C=C/COC(=O)C(C)C | inactive | inactive | – | –
O=C(Nc1ccccc1)c1ccccc1O | inactive | inactive | – | –
Clc1ccccc1-c1nc(-c2ccncc2)no1 | inactive | inactive | – | –
COc1cc(C(C)(C)C)c(O)c(C(C)(C)C)c1 | inactive | inactive | – | –
COC[C@H](c1ccc(C(F)(F)F)cc1)N1CCN(C2(C)CCN(C(=O)c3c(C)ncnc3C)CC2)C[C@H]1C | inactive | inactive | – | –
CCOC(=O)c1cccnc1 | inactive | inactive | – | –
O=C1OC(=O)C2C3C=CC(C3)C12 (stereo unspecified) | inactive | inactive | – | –
C1C[C@@H]2[C@H]3CC[C@H](C3)[C@@H]2C1 | inactive | inactive | – | –
Cc1c(C)c2c(c(C)c1O)CCC(C)(COc1ccc(CC3SC(=O)NC3=O)cc1)O2 (stereo unspecified) | inactive | inactive | – | –
CC1=C(O)C(=O)C(C)O1 (stereo unspecified) | inactive | inactive | – | –
OCCC1CCCCN1 (stereo unspecified) | inactive | inactive | – | –
COC(=O)c1ccccc1O | inactive | inactive | – | –
CCC(C)C1CCCCC1=O (stereo unspecified) | inactive | inactive | – | –
NC(CSCC(=O)O)C(=O)O (stereo unspecified) | inactive | inactive | – | –
[O]=[Zr] | inactive | inactive | – | –
O=C=NCc1cccc(CN=C=O)c1 | – | – | 5.35% [at 18.9 µM] | -0.289% [at 18.9 µM]
C[C@@H](O)[C@H]1C(=O)N2C(C(=O)O)=C(SCCN=CN)C[C@H]12 | inactive | inactive | – | –
Brc1c2ccccc2c(Br)c2ccccc12 | – | – | -0.61% [at 8.39 µM] | -1.97% [at 8.39 µM]
COC(=O)c1ccc(C(=O)O)cc1 | inactive | inactive | – | –
CCCCC(CC)CNCC(CC)CCCC (stereo unspecified) | inactive | inactive | – | –

Compound | Potency [1] | Potency [2] | viability change, negative = cytotoxic [1] | activity change, negative = cytotoxicity [2]
O=C(O)c1cccc(-c2noc(-c3ccccc3F)n2)c1 | 23.7 µM (active) | 21.1 µM (active) | – | –
O=C(O)CCCCCCCC(=O)O | inactive | inactive | – | –
CCOC(=O)c1ccc(C2CCC(NC[C@H](O)COc3ccc(O)c(NS(C)(=O)=O)c3)CC2)cc1 (stereo partly specified) | inactive | inactive | – | –
COC(CC(C)CCCC(C)(C)O)OC (stereo unspecified) | inactive | inactive | – | –
CN1CC(=O)N2[C@H](c3ccc4c(c3)OCO4)c3[nH]c4ccccc4c3C[C@@H]2C1=O | inactive | inactive | – | –
Nc1ccn([C@@H]2O[C@H](CO)[C@@H](O)[C@@H]2O)c(=O)n1 | inactive | inactive | – | –
CCCCCCCCCCCCCCCC[N+](C)(C)Cc1ccccc1 | 63.1 µM (active) and 49.4 µM (active) and 33.5 µM (active) | 70.8 µM (active) and 44.1 µM (active) and 26.6 µM (active) | – | –
CC1=Nc2ccc3ccccc3c2C1(C)C | inactive | inactive | – | –
Cc1ccccc1Cl | inactive | inactive | – | –
CC(N)CN (stereo unspecified) | inactive | inactive | – | –
COC(=O)[C@H](Cc1ccccc1)NC(=O)[C@@H](N)CC(=O)O | inactive | inactive | – | –
COCCCC/C(=N\OCCN)c1ccc(C(F)(F)F)cc1 | inactive | inactive | – | –
ONc1ccccc1 | inactive | inactive | – | –
O=C(OC1C[C@H]2CC[C@@H](C1)[N+]21CCCC1)C(O)(c1ccccc1)c1ccccc1 (stereo partly specified) | inactive | inactive | – | –
Nc1nc(F)nc2c1ncn2[C@@H]1O[C@H](CO)[C@@H](O)[C@@H]1O | inactive | inactive | – | –
Nc1nc(N)c(-c2ccccc2)s1 | inactive | inactive | – | –
CCCCCCCCCCCCCO | inactive | inactive | – | –
O=C(NCC1CCCCN1)c1cc(OCC(F)(F)F)ccc1OCC(F)(F)F (stereo unspecified) | inactive | inactive | – | –
CC(C)COC(=O)COc1cc(Cl)c(Cl)cc1Cl | inactive | inactive | – | –
CCCCCCCCCCCc1ccccc1 | inactive | inactive | – | –
c1cc(C(c2ccc(OCC3CO3)cc2)c2ccc(OCC3CO3)cc2)ccc1OCC1CO1 (stereo unspecified) | inactive | inactive | – | –
CC(=O)OCCC(C)C | inactive | inactive | – | –

Compound | Potency [1] | Potency [2] | viability change, negative = cytotoxic [1] | activity change, negative = cytotoxicity [2]
CC(C(=O)O)c1cccc(C(=O)c2ccccc2)c1 (stereo unspecified) | inactive | inactive | – | –
CCN(CC)CCOCCOC(=O)C1(c2ccccc2)CCCC1 | inactive | inactive | – | –
CCCCCCC(=O)O | inactive | inactive | – | –
[O-][n+]1cccc(/C(Cl)=N/OC[C@@H](O)CN2CCCCC2)c1 | inactive | inactive | – | –
CC(C)(C)NC(=O)[C@H]1CC[C@H]2[C@@H]3CC[C@H]4NC(=O)C=C[C@]4(C)[C@H]3CC[C@]12C | inactive | inactive | – | –
Nc1[nH]c(=O)ncc1F | inactive | inactive | – | –
CCCCCCCCCC(=O)N(C)C | inactive | inactive | – | –
C[C@@H]1C[C@H]2[C@@H]3C[C@H](F)C4=CC(=O)C(Cl)=C[C@]4(C)[C@@]3(F)[C@@H](O)C[C@]2(C)[C@@]1(O)C(=O)CO | inactive | inactive | – | –
CCN1CCN(c2cc(-c3ccc(F)cc3)c3c(n2)CCCCCC3)CC1 | – | – | -3.64% [at 18.9 µM] | -20.1% [at 18.9 µM]
Cc1cncc(C)c1 | inactive | inactive | – | –
O=C1O[C@H](CO)[C@@H](O)[C@H](O)[C@H]1O | inactive | inactive | – | –
Cc1c[nH]c(=O)[nH]c1=O | inactive | inactive | – | –
Cc1ccc(N=Nc2c(O)c(C(=O)O)cc3ccccc23)c(S(=O)(=O)O)c1 | inactive | inactive | – | –
CCCCCCCCCCCC[N+](C)(C)Cc1ccccc1 | 60 µM (active) and 59.2 µM (active) and 13.3 µM (active) | 53.4 µM (active) and 37.4 µM (active) and 29.8 µM (active) | – | –
O=C1NC(=O)c2ccccc21 | inactive | inactive | – | –
C=CCON/C(CCC)=C1\C(=O)CC(C)(C)C(C(=O)OC)=C1O | inactive | inactive | – | –
O=C(O)c1ccc(Cl)cc1Cl | inactive | inactive | – | –
O=C(OCC1(COC(=O)c2cccnc2)CCCC(COC(=O)c2cccnc2)(COC(=O)c2cccnc2)C1O)c1cccnc1 | inactive | inactive | – | –
C/C=C/c1ccc(OC)cc1 | inactive | inactive | – | –
O=c1cccc[nH]1 | inactive | inactive | – | –
